FBW7 act: activators of human E3 ligase FBW7; AID 1259310; 0.13% of 650,000 active; Q969H0; AlphaScreen FBW7–phospho-cyclin E peptide binding, activator screen; normalized activity (activation), % at 26.1 µM; in the data active means normalized activity above about 1.9%;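 further: purified mutant Fbw7 with reduced substrate affinity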
TEAD-YAP inh: TEAD-YAP interaction inhibition; HEK-TIYL cells, TEAD-Gal4/YAP UAS-luciferase luminescence; inhibition, % at 9.12 µM; 1.4% of 640,000 active; in the data active means inhibition above about 32%
GPR151 activ: human GPR151 activation. Q8TDV0. PathHunter beta-arrestin GPR151 cells, luminescence. activation, % at 11.2 µM. 1% of 650,000 active. AID 1508602; in the data active means activation above about 4.9%
Target sequence (Q8TDV0 whole entry, looked up): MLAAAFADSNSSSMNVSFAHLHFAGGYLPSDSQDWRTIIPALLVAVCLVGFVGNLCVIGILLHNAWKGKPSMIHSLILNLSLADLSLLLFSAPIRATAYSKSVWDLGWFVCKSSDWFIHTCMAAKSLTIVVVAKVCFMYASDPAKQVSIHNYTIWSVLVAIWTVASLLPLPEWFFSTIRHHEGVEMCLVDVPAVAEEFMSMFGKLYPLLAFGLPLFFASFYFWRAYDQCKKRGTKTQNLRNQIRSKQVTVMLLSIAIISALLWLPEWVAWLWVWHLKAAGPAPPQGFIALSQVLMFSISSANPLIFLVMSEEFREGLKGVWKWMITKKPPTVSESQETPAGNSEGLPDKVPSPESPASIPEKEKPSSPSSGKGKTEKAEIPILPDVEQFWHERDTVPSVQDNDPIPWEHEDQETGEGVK
MITF primary: human MITF inhibition, primary screen. inhibition, % at 2.6 µM. 0.91% of 650,000 active. AlphaScreen MITF homodimerization, bead proximity signal; in the data active means inhibition above about 50%
MITF confirm: human MITF inhibition, confirmation; shares compounds with MITF primary; AlphaScreen MITF homodimerization, biotin/His-MITF beads; inhibition, % at 2.6 µM; 16% of 4,700 active; AID 1259372;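 active means inhibition above a cutoff derived from the DMSO control wells, cut at about 28% in these data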;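 further: inhibitors lower the bead chemiluminescence by keeping MITF from dimerizing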
AlphaScreen DR: counter-screen: compounds optically interfering with AlphaScreen; shares compounds with MITF primary; AlphaScreen optical interference counterscreen, cell-free; IC50, µM; 6% of 480 active; AID 1259373; call rule not given here
AS interf ctr: AlphaScreen optical interference, counter-screen; 7.6% of 4,700 active; LysRS AlphaScreen counterscreen, signal interference, triplicate; AID 1259376; inhibition, % at 2.6 µM; shares compounds with MITF primary;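 active means inhibition above a cutoff derived from the DMSO control wells, cut at about 30% in these data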
Of the large screens only hits and unclear results are named; the others gave an inactive call (follow-up assays come after a bar, where shown). Shown are actives, neighbours in structure and some others; about 3.5% of the full set was active somewhere.

CCC(C)N1CCN(Cc2ccc(Cl)cc2)CC1 (stereo not drawn)	MITF primary 73.6 | MITF confirm inactive | AS interf ctr inactive
COc1cccc(CN2CCN(C(C)C)CC2)c1OC	MITF primary 69 | MITF confirm inactive | AS interf ctr inactive
OC1(c2ccco2)CC2CCC(C1)N2Cc1ccnc(N2CCCC2)n1 (stereo not drawn)	none
COc1ccc(CN2CCN(C)CC2)cc1Br	MITF primary 73 | MITF confirm inactive | AS interf ctr inactive
CCN(CC(=O)Nc1ccc(C#N)c(Cl)c1)CC(=O)Nc1c(F)cccc1F	none
COc1ccc2[nH]cc(CN(C)C)c2c1	none
COc1ccccc1N1CCN(CC(=O)Nc2ccc(Br)cc2C(=O)c2ccccc2Br)CC1	none
CCOc1ccc(CN2CCN(Cc3ccccc3F)CC2)cc1	MITF primary 74.7 | MITF confirm inactive | AS interf ctr inactive
O=C(CN1C2CCC1CC(O)(c1ccccn1)C2)Nc1ccccn1 (stereo not drawn)	none
Cc1cccc(CN2CCN(Cc3ccc(Cl)cc3)CC2)c1	MITF primary 59.3 | MITF confirm inactive | AS interf ctr inactive
CC1(C)C(C(=O)Nc2cc(Cl)ccn2)C1(C)C	none
CCOc1cccc(CN2CCN(Cc3ccccc3)CC2)c1O	none
O=[N+]([O-])c1ccc(N2CCN(Cc3ccccc3)CC2)c(Cl)c1	none
O=C1NC(=S)NC(=O)C1=Cc1ccc(-c2ccc(C(=O)O)c(O)c2)o1	MITF primary 82
CCc1ccc(CN2CCN(Cc3ccc(F)cc3)CC2)cc1	MITF primary 56.7 | MITF confirm inactive | AS interf ctr inactive
CCOC(=O)c1ccc(NC(=O)CCc2nc(C3=CCN(C)CC3)no2)cc1	FBW7 act 3.4, MITF primary 61.6 | MITF confirm 69.3 | AS interf ctr 38.4
CCN(CC)S(=O)(=O)c1ccc(NC(=O)CCc2nc(C3=CCN(C)CC3)no2)cc1	MITF primary 83 | MITF confirm 94 | AS interf ctr 66
O=[N+]([O-])c1ccc(Br)c2c1no[n+]2[O-]	MITF primary 73.5 | MITF confirm 73.3 | AlphaScreen DR inactive | AS interf ctr inactive
C[C@@H]1O[C@@H](O[C@H]2C[C@@H](O)[C@]3(CO)[C@@H]4C(CC[C@]3(O)C2)[C@@]2(O)CC[C@H](C3COC(=O)C3)[C@@]2(C)C[C@H]4O)[C@H](O)[C@H](O)[C@H]1O (stereo partly drawn)	TEAD-YAP inh 94
[O-]/C(=N\c1c[n+](CCc2ccccc2)no1)Nc1ccc(Cl)c(Cl)c1	none
CCOc1ccc(CN2CCN(Cc3cccc(Cl)c3)CC2)cc1	MITF primary 66.8 | MITF confirm inactive | AS interf ctr inactive
Brc1ccccc1CN1CCOCC1	none
CCN(CC(=O)Nc1ccc(Br)cc1)CC(=O)Nc1ccc(C#N)c(Cl)c1	MITF primary 85.3 | MITF confirm inactive | AS interf ctr inactive
C=CCN1C(=O)C2(C(C#N)=C(N)OC(CC(=O)OC)=C2C(=O)OC)c2ccccc21 (stereo not drawn)	none
O=[N+]([O-])/C=C/c1c[nH]c2ccc(Br)cc12	none
Cc1ccccc1CN1CCN(Cc2ccccc2Cl)CC1	none
CC(C)=CCCC(C)CCN1CC2CC(C1)c1cccc(=O)n1C2 (stereo not drawn)	none
Cc1ccc(C)c(CN2CCN(C)C(CCO)C2)c1 (stereo not drawn)	none
COc1cccc(CN2CCN(C)C(CCO)C2)c1OC (stereo not drawn)	none
CCOc1ccc(CN2CCN(Cc3cccc(C)c3)CC2)cc1	MITF primary 54.5 | MITF confirm inactive | AS interf ctr inactive
Clc1ccc(CN2CCNCC2)cc1	none
Oc1ccc(CN2CCN(c3ccc(Cl)cc3)CC2)cc1	none
CSc1ccc(CN2CCN(Cc3ccc(Cl)cc3)CC2)cc1	MITF primary 80 | MITF confirm inactive | AS interf ctr inactive
CCC(C)N1CCN(Cc2cccc(OC)c2OC)CC1 (stereo not drawn)	MITF primary 78 | MITF confirm inactive | AS interf ctr inactive
CCOc1ccc(CN2CCN(Cc3ccc(Cl)cc3)CC2)cc1	MITF primary 58 | MITF confirm inactive | AS interf ctr inactive
O=C(COc1ccccc1)N1CCN(Cc2cccnc2)CC1	MITF primary 81 | MITF confirm inactive | AS interf ctr inactive
CC(C)CN1CCN(Cc2cc(F)ccc2F)CC1CCO (stereo not drawn)	none
COc1ccc(OCC#CCN2CCNCC2)cc1	MITF primary 59 | MITF confirm inactive | AS interf ctr inactive
CCOc1cc(/C=C/[N+](=O)[O-])ccc1OCc1cccc(F)c1	none
CCOC(=O)c1cccc(NC(=O)CCc2nc(C3=CCN(C)CC3)no2)c1	none
CN1CSC2=C(C#N)C(c3cccc(Br)c3)CC(=O)N2C1 (stereo not drawn)	none
O=C1NC(=S)N(c2ccccc2)C(=O)/C1=C\C=C\c1ccco1	MITF primary 75
CC(=O)c1ccc(N2CCN(Cc3ccc(F)cc3F)CC2)cc1	MITF primary 55 | MITF confirm inactive | AS interf ctr inactive
C=CCNC(=O)c1cn(Cc2ccccc2)cc(C(=O)N2CCCCC2CC)c1=O (stereo not drawn)	none
Cc1cccc(CN2CCN(C(=O)COc3ccccc3)CC2)c1	MITF primary 53 | MITF confirm inactive | AS interf ctr inactive
O=c1oc2ccccc2c(O)c1C(c1ccc(Br)cc1)c1c(O)c2ccccc2oc1=O	none
CCOC(=O)C1=C(N)Oc2cc(O)ccc2C12C(=O)N1c3c(cccc32)C(C)CC1(C)C (stereo not drawn)	none
Cc1ccc(CN2CCN(Cc3ccccc3C)CC2)cc1	MITF primary 56 | MITF confirm inactive | AS interf ctr inactive
O=[N+]([O-])c1ccc(N2CCN(Cc3cc(F)ccc3F)CC2)cc1	MITF primary 58 | MITF confirm inactive | AS interf ctr inactive
COc1cc(OC)c(OC)cc1CN1CCN(C(=O)COc2ccccc2)CC1	MITF primary 53.9 | MITF confirm inactive | AS interf ctr inactive
O=C1NC(=S)N(c2ccc(Cl)cc2)C(=O)/C1=C/c1ccco1	none
CN1CCN(Cc2ccc(F)c(Br)c2)CC1	MITF primary 80 | MITF confirm inactive | AS interf ctr inactive
Cc1ccccc1CN1CCN(Cc2ccc([N+](=O)[O-])cc2)CC1	MITF primary 63 | MITF confirm inactive | AS interf ctr inactive
O=C(COc1ccc(Br)cc1)N1CCN(Cc2ccccc2)CC1	none
Cc1ccc(-n2c(/C=C/c3ccc(Cl)cc3)nc3ccccc3c2=O)cc1	none
CCC(CC)N1CCN(Cc2ccc(OC)c(OC)c2OC)CC1	MITF primary 74 | MITF confirm inactive | AS interf ctr inactive
CC(C)N1CCN(Cc2ccc(Br)cc2)CC1	none
